# Screening results deposited in PubChem BioAssay by several laboratories.
# ATG4B inh = blocks human ATG4B protease cleavage of LC3 substrate; Q9Y4P1; 0.51% of 340,000 active; ATG4B cleavage of LC3-PLA2, NBD-HPC fluorescence, 1 h; inhibition, % at 8.33 µM; in the data active = inhibition above about 40%
# NadD block = NadD (S. aureus) enzyme inhibition; 0.78% of 360,000 active; purified NadD enzyme, colorimetric absorbance read-out; inhibition, % at 20 µM; in the data active = inhibition above about 26%
# Mot1-301 SUMO = blocks SUMOylation pathway, rescuing yeast Mot1-301 growth; S. cerevisiae Mot1-301 growth rescue, ATP luminescence, 38.5C; percent above DMSO median, 100 means doubled; growth rescue, % at 18.8 µM; 1% of 320,000 active; AID 2716;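 active = every valid replicate shows activation above 250% relative to neutral control wells; inactive = the rest, any valid replicate at or below 250%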;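 note: OY570 slx delta 5 strain wells were the positive control but not used for scaling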
# FAS-TE inh = blocks the thioesterase domain of human fatty acid synthase | recombinant FAS-TE, OMFH fluorogenic substrate, fluorescence endpoint | 0.67% of 360,000 active | inhibition, % at 15 µM | AID 602261 | P49327;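 active = compounds whose normalised, plate-corrected inhibition of enzyme fluorescence in the single-dose primary screen is 50% or more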;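 note: 0% = DMSO with enzyme and 100% = substrate without enzyme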
# Target sequence (P49327 whole entry, looked up, the tested form may be a part): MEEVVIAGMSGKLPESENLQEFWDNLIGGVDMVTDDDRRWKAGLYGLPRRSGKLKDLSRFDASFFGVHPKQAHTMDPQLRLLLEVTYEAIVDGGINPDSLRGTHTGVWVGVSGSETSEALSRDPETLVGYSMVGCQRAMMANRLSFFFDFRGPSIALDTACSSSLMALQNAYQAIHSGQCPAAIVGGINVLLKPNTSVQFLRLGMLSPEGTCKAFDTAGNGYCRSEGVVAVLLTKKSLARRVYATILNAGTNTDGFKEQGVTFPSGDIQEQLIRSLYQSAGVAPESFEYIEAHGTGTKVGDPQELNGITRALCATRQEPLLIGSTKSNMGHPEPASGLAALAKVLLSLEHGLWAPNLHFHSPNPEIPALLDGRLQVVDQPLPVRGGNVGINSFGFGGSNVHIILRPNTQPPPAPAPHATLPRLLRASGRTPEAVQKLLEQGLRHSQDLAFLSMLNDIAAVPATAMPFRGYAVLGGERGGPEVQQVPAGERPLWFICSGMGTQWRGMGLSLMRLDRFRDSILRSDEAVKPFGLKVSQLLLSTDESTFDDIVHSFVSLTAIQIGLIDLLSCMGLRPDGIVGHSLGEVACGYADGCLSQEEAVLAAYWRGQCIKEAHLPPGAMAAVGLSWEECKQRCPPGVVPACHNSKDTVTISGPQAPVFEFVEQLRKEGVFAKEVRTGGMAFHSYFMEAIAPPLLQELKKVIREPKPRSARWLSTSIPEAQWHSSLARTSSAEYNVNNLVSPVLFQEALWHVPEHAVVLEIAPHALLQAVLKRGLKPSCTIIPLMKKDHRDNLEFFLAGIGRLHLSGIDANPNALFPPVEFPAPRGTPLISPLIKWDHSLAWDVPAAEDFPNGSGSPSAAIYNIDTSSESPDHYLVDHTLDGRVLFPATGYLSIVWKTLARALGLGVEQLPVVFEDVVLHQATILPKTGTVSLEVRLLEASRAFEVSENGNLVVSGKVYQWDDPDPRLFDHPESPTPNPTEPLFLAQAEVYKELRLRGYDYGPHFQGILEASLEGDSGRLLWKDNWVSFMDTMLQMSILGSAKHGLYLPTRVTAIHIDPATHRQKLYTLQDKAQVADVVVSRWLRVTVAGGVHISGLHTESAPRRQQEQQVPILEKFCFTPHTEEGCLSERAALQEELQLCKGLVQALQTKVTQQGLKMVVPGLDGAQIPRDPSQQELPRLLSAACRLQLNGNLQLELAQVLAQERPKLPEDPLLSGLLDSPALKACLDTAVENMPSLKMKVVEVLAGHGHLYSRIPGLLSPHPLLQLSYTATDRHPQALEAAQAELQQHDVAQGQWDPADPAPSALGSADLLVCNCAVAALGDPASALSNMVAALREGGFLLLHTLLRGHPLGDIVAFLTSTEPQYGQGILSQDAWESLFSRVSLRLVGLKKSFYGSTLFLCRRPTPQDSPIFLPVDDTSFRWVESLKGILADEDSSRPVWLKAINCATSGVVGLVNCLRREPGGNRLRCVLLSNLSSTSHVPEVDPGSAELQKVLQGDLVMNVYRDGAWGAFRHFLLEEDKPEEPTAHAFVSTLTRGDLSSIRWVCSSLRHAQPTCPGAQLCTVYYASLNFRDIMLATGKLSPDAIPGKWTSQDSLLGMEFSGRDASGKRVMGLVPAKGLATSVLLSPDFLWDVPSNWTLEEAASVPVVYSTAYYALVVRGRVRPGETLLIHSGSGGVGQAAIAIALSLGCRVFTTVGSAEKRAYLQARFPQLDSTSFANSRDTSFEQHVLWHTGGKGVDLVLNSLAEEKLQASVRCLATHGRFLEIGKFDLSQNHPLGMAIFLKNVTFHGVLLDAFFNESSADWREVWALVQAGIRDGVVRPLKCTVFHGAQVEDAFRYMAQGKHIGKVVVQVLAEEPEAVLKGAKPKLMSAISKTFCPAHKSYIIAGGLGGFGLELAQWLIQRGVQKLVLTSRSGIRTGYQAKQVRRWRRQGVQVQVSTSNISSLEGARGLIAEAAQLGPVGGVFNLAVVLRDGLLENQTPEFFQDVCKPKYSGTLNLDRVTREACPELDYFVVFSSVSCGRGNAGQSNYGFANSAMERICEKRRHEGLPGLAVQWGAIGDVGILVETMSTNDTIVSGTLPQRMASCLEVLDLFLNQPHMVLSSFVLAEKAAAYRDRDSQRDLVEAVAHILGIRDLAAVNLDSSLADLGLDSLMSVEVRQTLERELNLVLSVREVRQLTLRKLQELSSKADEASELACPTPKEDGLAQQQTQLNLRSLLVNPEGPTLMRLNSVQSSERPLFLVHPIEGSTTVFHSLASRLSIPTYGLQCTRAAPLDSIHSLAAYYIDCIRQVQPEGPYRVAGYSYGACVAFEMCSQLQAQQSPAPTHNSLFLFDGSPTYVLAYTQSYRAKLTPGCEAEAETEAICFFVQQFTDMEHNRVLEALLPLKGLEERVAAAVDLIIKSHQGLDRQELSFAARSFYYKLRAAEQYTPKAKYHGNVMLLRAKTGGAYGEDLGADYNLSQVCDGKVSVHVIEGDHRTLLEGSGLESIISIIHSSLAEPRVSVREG
# Calb FLC = C. albicans growth modulation with fluconazole; C. albicans CaCi-2 (fluconazole-resistant clinical isolate) + fluconazole, Alamar Blue growth, 48 h; growth inhibition, % (concentration not given with the values); 0.57% of 300,000 active;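 active = growth inhibition above about 58% in most replicates, limit read from the data, passing the limit was not always enough; inconclusive = exactly half the replicates above a set limit; inactive = most replicates below a set limit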;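 note: all wells also contain fluconazole at 8 µg/ml as a sub-toxic cotreatment; 0% = median of DMSO wells and 100% = median of geldanamycin control wells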
# FAS-TE conf = FAS thioesterase (human) inhibition, confirmation | shares compounds with FAS-TE inh | recombinant FAS-TE, OMFH fluorogenic substrate, fluorescence | inhibition, % at 15 µM | 45% of 2,300 active;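 active = compounds inhibiting the enzyme by at least 50% at 15 µM in any one of the replicates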;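 note: 0% = enzyme with DMSO only and 100% = wells lacking enzyme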
# * hit, by the source's call; ? = inconclusive; . = no result given. The list is not random: actives were taken first. Their share in the collection is about 3.1%.
SMILES,ATG4B inh,NadD block,Mot1-301 SUMO,FAS-TE inh,Calb FLC,FAS-TE conf
COc1cccc(-n2c(CN3CCN(c4ccccn4)CC3)nc3ccc([N+](=O)[O-])cc3c2=O)c1,-2.9,-0.4,-6.7,80.9*,23.3,81.4*
O=C(CN1CCN(Cc2ccc(Cl)cc2)CC1)N/N=C/c1c[nH]c2ccccc12,-12.4,-1.2,-4.6,-5.6,51.7,.
COc1ccccc1N1CCN(CCCN2C(=O)C3CCCCN3C2=O)CC1 (stereo not given),-1.7,-4.2,.,-8.0,.,.
CCOc1cc(C(=O)OCC(=O)Nc2cccc(S(=O)(=O)NC3=NCCCCC3)c2)cc(OCC)c1OCC,-11.4,2.5,34.7,6.4,.,.
CCOC1=C2[C@@H](CN(S(=O)(=O)c3ccc(C)cc3)[C@H]2c2ccc(Cl)cc2)[C@H]2C(=O)N(c3ccccc3)C(=O)[C@H]2C1,.,5.5,.,62.0*,.,39.8
CCOC(=O)C1CCN(C(=O)c2cc3c(ccc4ccccc43)o2)CC1,-10.9,-1.0,0.8,15.4,-3.8,.
O=C(CSc1ccc(Cl)cc1)N1CCN(c2c(Cl)cccc2[N+](=O)[O-])CC1,39.0,-1.2,-1.9,22.4,14.9,.
O=C(/C=C/c1cccc([N+](=O)[O-])c1)NCCSc1ccccc1,24.9,-7.2,.,68.6*,14.1,79.7*
Cc1ccc(C(=O)NCCSCc2ccc(Cl)cc2Cl)cc1[N+](=O)[O-],3.1,-3.9,110.5,51.3*,?,27.4
COc1cccc(NC(=O)CN(c2ccc([N+](=O)[O-])cc2)S(=O)(=O)c2ccccc2)c1,-11.9,-4.5,250.1,34.0,-7.3,.
Cc1cc(C)n(C(=O)/C(C#N)=N/Nc2cc(Cl)cc(Cl)c2)n1,4.3,-1.2,.,52.8*,-48.7,25.3
CN1CCN(C(=O)c2ccc3c(Cl)c4c(nc3c2)CCCC4)CC1,10.2,-3.2,6.5,1.4,3.0,.
COc1cccc(-n2c(CN3CCN(c4cccc(C)c4)C(C)C3)nc3ccc([N+](=O)[O-])cc3c2=O)c1 (stereo not given),3.5,18.5,5.2,80.2*,0.4,19.5
COc1cc2c(cc1OC)C(C)N(C(=O)Nc1ccc(F)cc1)CC2 (stereo not given),-2.5,-7.0,2.4,-5.8,-1.5,.
COc1ccccc1CNC(=O)COC(=O)c1cc([N+](=O)[O-])ccc1N1CCOCC1,-9.3,-1.2,67.7,79.2*,4.2,89.9*
CC(C)(C)SCCNC(=O)/C=C/c1cccc([N+](=O)[O-])c1,5.2,0.6,-12.2,72.2*,27.8,62.2*
Cc1ccc(C)c(OCCC(=O)Nc2cccc(S(=O)(=O)N3CCCCC3)c2)c1,-20.5,-4.1,-10.8,30.1,.,.
COc1ccc([N+](=O)[O-])cc1C(=O)Nc1ccc(Cc2ccncc2)cc1,-4.0,-4.3,16.2,60.0*,12.7,53.6*
COc1ccccc1NC(=O)c1ccccc1S(=O)(=O)c1ccc([N+](=O)[O-])cc1,-6.4,-0.3,15.8,53.9*,0.7,62.6*
Cc1sc(NC(=O)c2ccco2)c(C(Nc2ccccn2)c2ccccc2)c1C (stereo not given),-8.9,3.2,-1.0,60.5*,-5.1,14.9
COc1ccc(-c2cc(=O)oc3c(C)c(OCc4nn[nH]n4)ccc23)cc1,-12.8,15.3,-5.1,61.8*,55.6,69.3*
CCN(C[C@H]1N[C@@](Cc2ccccc2)(C(=O)OC)[C@H]2C(=O)N(Cc3ccccc3)C(=O)[C@@H]12)C(=O)Nc1ccc(C(F)(F)F)cc1,-9.0,13.6,-3.8,61.9*,.,16.7
Cc1ccc(N2C(=O)C3CC(c4ccccc4)=C4C5C=CC(C6C(=O)N(c7ccc(C)cc7C)C(=O)C56)C4C3C2=O)c(C)c1 (stereo not given),-3.1,9.3,8.4,100.2*,-3.6,43.9*
CN(C)c1oc(-c2ccccc2Cl)nc1P(=O)(c1ccccc1)c1ccccc1,-22.8,-3.5,179.9,13.7,9.7,.
Cc1cccc2cc(/C=N/Nc3ccc(C(=O)O)cc3)c(Cl)nc12,11.1,7.5,19.0,53.9*,-2.1,49.7*
O=c1[nH]c(C(F)(F)F)nc2ccc3ccccc3c12,-2.6,-2.8,1.0,-4.4,-7.0,.
Cc1nc2c(=O)n(C)c(=O)n(C)c2nc1Cl,4.8,-5.2,269.0,-7.3,-1.8,.
CN(CCO)c1ccc(C=NNc2ccc([N+](=O)[O-])cc2S(=O)(=O)Nc2ccccc2C(=O)O)cc1,31.6,16.6,-21.1,33.5,.,.
